The campaign covered roughly 5,500 compounds. About 2,000 (36%) were called active. Another 18% or so got no clear call; they are omitted. Rule as the data show it: active = normalized growth mostly below about 0.91 (no sharp cut-off); inconclusive = no clear call, values can overlap the other calls; inactive = mostly above about 0.92. This is one part of the list.
Experiment: chemical genetic growth profiling, strain panel (AID 1159580);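 also: tested at 20 µM; growth read once vehicle control cultures reached saturation at 30 °C; 1 = growth at the plate median or of vehicle wells; lower values mean less growth of the strain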
Conditions: growth OD

Measured: normalized growth

CNC(=O)O/N=C\C(C)(C)SC
inactive: S. cerevisiae deletion strains, locus YJR043C, strain POL32, stronger effect = lower value 1.03 | S. cerevisiae deletion strains, locus YJR075W, strain HOC1, stronger effect = lower value 1.02 | S. cerevisiae deletion strains, locus YKL009W, strain mrt4, stronger effect = lower value 1.02 | S. cerevisiae deletion strains, locus YKL068W, stronger effect = lower value 0.998 | S. cerevisiae deletion strains, locus YKL085W, strain MDH1 (second series), stronger effect = lower value 0.996 | S. cerevisiae deletion strains, locus YKL085W, strain MDH1, stronger effect = lower value 0.996 | S. cerevisiae deletion strains, locus YKL160W, strain elf1, stronger effect = lower value 1 | S. cerevisiae deletion strains, locus YKL190W, strain CNB1, stronger effect = lower value 0.991 | S. cerevisiae deletion strains, locus YKR001C, strain vps1, stronger effect = lower value 1.01 | S. cerevisiae deletion strains, locus YKR026C, strain gcn3, stronger effect = lower value 1 | S. cerevisiae deletion strains, locus YKR091W, strain srl3, stronger effect = lower value 1 | S. cerevisiae deletion strains, locus YLL001W, strain dnm1, stronger effect = lower value 0.988 | S. cerevisiae deletion strains, locus YLL026W, stronger effect = lower value 0.997 | S. cerevisiae deletion strains, locus YLL041C, strain sdh2, stronger effect = lower value 1 | S. cerevisiae deletion strains, locus YLR027C, strain aat2, stronger effect = lower value 1.01 | S. cerevisiae deletion strains, locus YLR039C, strain RIC1, stronger effect = lower value 1.02 | S. cerevisiae deletion strains, locus YLR058C, strain SHM2, stronger effect = lower value 1.01 | S. cerevisiae deletion strains, locus YLR102C, strain apc9, stronger effect = lower value 0.986 | S. cerevisiae deletion strains, locus YLR221C, strain rsa3, stronger effect = lower value 1.01 | S. cerevisiae deletion strains, locus YLR258W, strain gsy2, stronger effect = lower value 0.996 | S. cerevisiae deletion strains, locus YLR262C, strain YPT6 (second series), stronger effect = lower value 1.01 | S. cerevisiae deletion strains, locus YLR262C, strain YPT6, stronger effect = lower value 1.06 | S. cerevisiae deletion strains, locus YLR268W, strain sec22, stronger effect = lower value 0.991 | S. cerevisiae deletion strains, locus YLR320W, strain mms22, stronger effect = lower value 0.999 | S. cerevisiae deletion strains, locus YLR330W, strain CHS5, stronger effect = lower value 1.01 | S. cerevisiae deletion strains, locus YLR342W, strain FKS1 (second series), stronger effect = lower value 1 | S. cerevisiae deletion strains, locus YLR342W, strain FKS1, stronger effect = lower value 1 | S. cerevisiae deletion strains, locus YLR357W, strain rsc2, stronger effect = lower value 0.986 | S. cerevisiae deletion strains, locus YLR370C, strain arc18, stronger effect = lower value 1.01 | S. cerevisiae deletion strains, locus YLR371W, strain rom2, stronger effect = lower value 0.978 | S. cerevisiae deletion strains, locus YLR384C, strain iki3, stronger effect = lower value 0.991 | S. cerevisiae deletion strains, locus YLR418C, strain cdc73, stronger effect = lower value 1.01 | S. cerevisiae deletion strains, locus YML016C, strain PPZ1, stronger effect = lower value 1.01 | S. cerevisiae deletion strains, locus YML032C, strain rad52, stronger effect = lower value 0.993 | S. cerevisiae deletion strains, locus YML120C, strain ndi1, stronger effect = lower value 1.01 | S. cerevisiae deletion strains, locus YML124C, strain tub3, stronger effect = lower value 0.996 | S. cerevisiae deletion strains, locus YMR058W, strain fet3, stronger effect = lower value 1.01 | S. cerevisiae deletion strains, locus YMR078C, strain ctf18, stronger effect = lower value 0.992 | S. cerevisiae deletion strains, locus YMR125W, strain sto1, stronger effect = lower value 0.996 | S. cerevisiae deletion strains, locus YMR129W, stronger effect = lower value 1.01 | S. cerevisiae deletion strains, locus YMR205C, strain PFK2, stronger effect = lower value 0.975 | S. cerevisiae deletion strains, locus YMR223W, strain ubp8, stronger effect = lower value 0.995 | S. cerevisiae deletion strains, locus YMR231W, strain pep5, stronger effect = lower value 1 | S. cerevisiae deletion strains, locus YMR263W, strain SAP30, stronger effect = lower value 1.01 | S. cerevisiae deletion strains, locus YMR307W, strain GAS1, stronger effect = lower value 1.02 | S. cerevisiae deletion strains, locus YNL067W, strain RPL9B, stronger effect = lower value 1.01 | S. cerevisiae deletion strains, locus YNL071W, strain lat1, stronger effect = lower value 1.01 | S. cerevisiae deletion strains, locus YNL128W, strain TEP1, stronger effect = lower value 1.01 | S. cerevisiae deletion strains, locus YNL153C, strain GIM3, stronger effect = lower value 1 | S. cerevisiae deletion strains, locus YNL209W, strain ssb2, stronger effect = lower value 1.01 | S. cerevisiae deletion strains, locus YNL233W, strain BNI4, stronger effect = lower value 1.02 | S. cerevisiae deletion strains, locus YNL248C, strain rpa49, stronger effect = lower value 0.992 | S. cerevisiae deletion strains, locus YNL250W, strain rad50, stronger effect = lower value 0.989 | S. cerevisiae deletion strains, locus YNL271C, strain bni1, stronger effect = lower value 0.992 | S. cerevisiae deletion strains, locus YNL298W, strain CLA4, stronger effect = lower value 0.983 | S. cerevisiae deletion strains, locus YNL307C, strain MCK1, stronger effect = lower value 0.989 | S. cerevisiae deletion strains, locus YNL322C, strain KRE1 (second series), stronger effect = lower value 0.999 | S. cerevisiae deletion strains, locus YNL322C, strain KRE1, stronger effect = lower value 1.01 | S. cerevisiae deletion strains, locus YNR049C, strain mso1, stronger effect = lower value 1 | S. cerevisiae deletion strains, locus YNR052C, strain pop2, stronger effect = lower value 0.987 | S. cerevisiae deletion strains, locus YOL006C, strain TOP1, stronger effect = lower value 1.1 | S. cerevisiae deletion strains, locus YOL012C, strain htz1 0.971 | S. cerevisiae deletion strains, locus YOL147C, strain pex11, stronger effect = lower value 0.981 | S. cerevisiae deletion strains, locus YOR001W, strain rrp6, stronger effect = lower value 1.01 | S. cerevisiae deletion strains, locus YOR061W, strain CKA2, stronger effect = lower value 1 | S. cerevisiae deletion strains, locus YOR069W, strain VPS5, stronger effect = lower value 0.998 | S. cerevisiae deletion strains, locus YOR070C, strain gyp1, stronger effect = lower value 1 | S. cerevisiae deletion strains, locus YOR080W, strain dia2, stronger effect = lower value 0.996 | S. cerevisiae deletion strains, locus YOR083W, strain WHI5, stronger effect = lower value 0.999 | S. cerevisiae deletion strains, locus YOR106W, strain vam3, stronger effect = lower value 0.996 | S. cerevisiae deletion strains, locus YOR136W, strain idh2, stronger effect = lower value 1.01 | S. cerevisiae deletion strains, locus YOR144C, strain elg1, stronger effect = lower value 0.983 | S. cerevisiae deletion strains, locus YOR184W, strain ser1, stronger effect = lower value 1 | S. cerevisiae deletion strains, locus YOR265W, strain rbl2, stronger effect = lower value 1.03 | S. cerevisiae deletion strains, locus YOR270C, strain vph1, stronger effect = lower value 1 | S. cerevisiae deletion strains, locus YOR290C, strain snf2, stronger effect = lower value 0.994 | S. cerevisiae deletion strains, locus YOR316C, strain cot1, stronger effect = lower value 0.987 | S. cerevisiae deletion strains, locus YPL051W, strain arl3, stronger effect = lower value 1 | S. cerevisiae deletion strains, locus YPL055C, strain LGE1, stronger effect = lower value 1.05 | S. cerevisiae deletion strains, locus YPL078C, strain atp4, stronger effect = lower value 1 | S. cerevisiae deletion strains, locus YPL106C, strain sse1, stronger effect = lower value 0.996 | S. cerevisiae deletion strains, locus YPL240C, strain hsp82, stronger effect = lower value 1.01 | S. cerevisiae deletion strains, locus YPL241C, strain CIN2, stronger effect = lower value 0.999 | S. cerevisiae deletion strains, locus YPR119W, strain clb2, stronger effect = lower value 0.986 | S. cerevisiae deletion strains, locus YPR141C, strain kar3, stronger effect = lower value 0.996 | S. cerevisiae deletion strains, locus YPR163C, strain tif3, stronger effect = lower value 0.983 | S. cerevisiae deletion strains, locus YPR167C, strain met16, stronger effect = lower value 0.99 | S. cerevisiae deletion strains, strain wtn01, stronger effect = lower value 0.997 | S. cerevisiae strains, strain wild type, stronger effect = lower value 1

Reference: PubChem BioAssay AID1159580 (chemical genetic matrix, 2015)
